Values without a mark were called inactive.

The assay concerns Caenorhabditis elegans dauer (daf-2(e1370)). Briefly: proportion of mobile C. elegans dauer larvae relative to DMSO control (fraction of DMSO control); higher = more viable, less nematicidal, active = 0.63 or less; extreme values may be limits of the assay. Particulars: 60 µM; 5 days; temperature: 20 °C. As for the experimental part: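 DODA library (846 commercial 1,3,4- and 1,2,4-oxadiazole compounds plus commercial nematicide controls) screened at a single dose of 60 µM (0.6% DMSO) in 96-well plates, two biological replicates. Read-outs: C. elegans N2 L1 survival/reproduction score at day 6, 20 °C (0: 0-10 worms, 1: 11-20, 2: 21-50, 3: >50, 4: overgrown/starved). C. elegans daf-2 dauer, D. dipsaci and M. hapla J2 mobility at day 5, 20 °C, and P. penetrans mobility at day 5, 20 °C, each relative to DMSO controls. M. hapla egg hatching at day 12, 25 °C, relative to the mean of 8 DMSO wells on the same plate.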
With `Cc1cc(Br)ccc1OCc1nc(-c2cccnc2)no1`, the “proportion of mobile C. elegans dauer larvae” value (“proportion” below) is 1. Consider `COc1ccccc1NC(=O)CSc1nnc(-c2ccc(Cl)cc2)o1`, for which the “proportion” value is 1.

In the case of `Cc1ccc(-c2noc(COc3ccccc3Cl)n2)cc1`, the “proportion” value was 1.

`Cc1cccc(OC(C)c2nc(-c3ccncc3)no2)c1` (stereo not given): the “proportion” value is 0.85. For `Cc1ccc(C(=O)CSc2nnc(-c3ccccc3)o2)cc1` the value was 1.

In the case of `COc1ccc(-c2noc(-c3ccc(C)c(Cl)c3)n2)cc1`, the “proportion” value was 1. For `O=C(CSc1nnc(-c2ccc(Br)cc2)o1)N1CCCCCC1`, the “proportion” value is 1.

As to `CCOC(=O)c1sc(NC(=O)CSc2nnc(-c3ccc(Cl)cc3)o2)c(C(=O)OCC)c1C`, the “proportion” value was 1. The same measure for `COc1ccc(NC(=O)CSc2nnc(-c3ccccc3C)o2)cc1`: 1; for `Cc1cc(Cl)ccc1OCc1nc(-c2ccncc2)no1`: 1. With `COc1cccc(-c2noc(COc3ccc(C(C)C)cc3)n2)c1`, the “proportion” value is 1. For the compound `CC(C)c1ccc(OCc2nc(-c3ccccn3)no2)cc1`, the “proportion” value is 1. On to `O=C(CSc1nnc(-c2ccccc2)o1)Nc1cc(C(F)(F)F)ccc1Cl`, for which the “proportion” value was 1. As for `COc1ccccc1OCc1nc(-c2ccccc2)no1`, the “proportion” value is 1. For `CC(C)(C)c1ccc(-c2noc(COc3ccccc3)n2)cc1` the value was 1.

As for `COc1ccc(Cl)cc1NC(=O)CSc1nnc(-c2ccc(Br)cc2)o1`, the “proportion” value is 1. Turning to `CCCCSc1nnc(-c2ccc(Br)cc2)o1`, the “proportion” value is 0.5 (active).

With `Cc1cc(OCc2nc(-c3ccccc3)no2)ccc1Br`, the “proportion” value is 1.

On to `COc1ccc(-c2nnc(SCC(=O)Nc3ccc(Cl)c(Br)c3)o2)cc1`, for which the “proportion” value was 1. The same measure for `COc1ccc(-c2noc(COc3ccc(Cl)cc3C)n2)cc1`: 1.

For the compound `COc1ccc(-c2noc(COc3ccc(Br)c(C)c3)n2)cc1`, the “proportion” value is 1.

Regarding `C=CCOc1cccc(-c2nc(-c3cccnc3)no2)c1`, the “proportion” value is 1. The same measure for `O=C(CSc1nnc(-c2ccccc2Cl)o1)Nc1ccc(F)cc1`: 1; for `O=C(Nc1ccccc1-c1nc(-c2ccncc2)no1)c1ccccc1Cl`: 1. The same measure for `CCCCc1nc(-c2ccc(-c3ccc(C)cc3)nc2OC)no1`: 1; for `Cc1ccccc1OCc1nc(-c2ccc3c(c2)OCO3)no1`: 1. With `Clc1ccc(CSc2nnc(-c3ccccn3)o2)cc1`, the “proportion” value was 1. For `Cc1ccc(OCc2nc(-c3cccnc3)no2)c(Br)c1` the value was 1; for `Cc1nc(CSc2nnc(-c3ccccc3)o2)cs1`, 1. For `O=C(CSc1nnc(-c2ccccc2)o1)OCc1ccccc1` the value was 1; for `CC(C)(C)NC(=O)c1ccccc1-c1nc(-c2ccccc2)no1`, 1. With `CC(C)(C)NC(=O)CSc1nnc(-c2ccc(C(C)(C)C)cc2)o1`, the “proportion” value is 1. The same measure for `COc1ccccc1-c1nnc(SCc2ccccc2C)o1`: 1; for `O=C(Nc1ccc(-c2noc(COc3ccccc3)n2)cc1)c1ccc(F)cc1`: 1. As to `Fc1ccc(OCc2nc(-c3ccccc3)no2)cc1`, the “proportion” value was 1. The same measure for `Brc1ccc(CSc2nnc(-c3cccnc3)o2)cc1`: 1; for `Brc1ccc(CSc2nnc(-c3ccco3)o2)cc1`: 1; for `Fc1ccccc1OCc1nc(-c2ccc(Cl)cc2)no1`: 1.

Consider `Cc1ccc(-c2noc(COc3ccc(C)cc3C)n2)cc1`, for which the “proportion” value was 1. As to `COc1ccccc1-c1nnc(SCC(=O)Nc2nc(C)cs2)o1`, the “proportion” value was 1.
